A selection: hits, their analogues and other compounds. The true share with any hit is near 2.4%.
D2 antagonist: D2 dopamine receptor (human) antagonism; P14416; HEK293 TREx D2 cells, calcium flux, dopamine EC80; inhibition, % at 10 µM; 2% of 340,000 active; in the data active means inhibition above about 30%; inactive means below that, where a call was filed; further: 0% is about no effect
Target sequence (P14416 whole entry, looked up): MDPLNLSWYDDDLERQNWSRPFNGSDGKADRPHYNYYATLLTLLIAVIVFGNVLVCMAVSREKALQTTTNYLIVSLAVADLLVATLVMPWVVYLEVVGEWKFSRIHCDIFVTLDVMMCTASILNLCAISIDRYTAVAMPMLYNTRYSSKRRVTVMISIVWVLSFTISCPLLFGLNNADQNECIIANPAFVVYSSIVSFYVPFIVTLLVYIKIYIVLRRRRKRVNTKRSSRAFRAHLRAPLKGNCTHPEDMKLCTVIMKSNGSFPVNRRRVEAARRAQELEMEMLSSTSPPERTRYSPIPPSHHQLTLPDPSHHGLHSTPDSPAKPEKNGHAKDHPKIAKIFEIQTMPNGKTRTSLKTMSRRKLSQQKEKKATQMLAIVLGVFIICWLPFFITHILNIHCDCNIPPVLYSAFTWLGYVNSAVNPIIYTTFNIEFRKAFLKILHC
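Calcium flux kinetic readout in an inducible HEK293 TREx D2 line plated overnight at 30 C. After 180 s compound exposure, an EC80 dopamine challenge follows with another 180 s kinetic read to detect antagonism.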
D2 PAM-1: positive allosteric modulators of human D2 dopamine receptor. P14416. potentiation, % (concentration not given with the values). 0.23% of 360,000 active. DiscoveRx D2 beta-arrestin cells, luminescence, 90 min; 100% = 57 uM dopamine signal; in the data active means potentiation above about 50%
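D2 cells co-treated with compound plus 50 nM dopamine (EC20) for 90 min at 37 deg C to detect potentiation. Beta-arrestin recruitment was read as enzyme-fragment luminescence after 1 h at ambient temperature. Full response was set by 57 uM dopamine.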
D2 PAM-2: positively modulates the human D2 dopamine receptor allosterically | P14416 | HEK293 T-REx D2, calcium flux, EC20 dopamine potentiation | potentiation, % at 10 µM | 0.34% of 340,000 active;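 active means potentiation over 3 SD above the plate norm, cut at about 30% in these data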; further: 0% is about no effect
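Using a no-wash calcium dye in inducible, force-coupled HEK293 Trex cells expressing D2, we tracked fluorescence each second for 180 s after compound, then for 180 s after EC20 dopamine to detect augmented signalling.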
D2 ag-1: activates the human D2 dopamine receptor; activation, % (no concentration beside the values); 0.084% of 360,000 active; DiscoveRx PathHunter D2 beta-arrestin, luminescence, 90 min; 100% = 57 uM dopamine signal; AID 624465; in the data active means activation above about 40%
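DiscoveRx PathHunter D2 beta-arrestin cells (2,100/well) attached overnight, then compound-stimulated 90 min at 37 C in HBSS/10 mM HEPES/0.1% Tween-20 buffer; beta-galactosidase complementation read by luminescence after 1 h at ambient temperature. Dopamine 57 uM final (EC100) as control.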
D2 ag-2: activates the human D2 dopamine receptor | P14416 | HEK293 T-REx D2 cells, calcium flux agonist mode | activation, % at 2 µM | 0.53% of 340,000 active | AID 485358;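 active means activation over 3 SD above normal in the single-dose calcium agonist read, cut at about 30% in these data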; further: 0% is about no effect
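Tetracycline-induced HEK293 T-REx cells with force-coupled D2 receptor, plated overnight at 30 C, loaded with no-wash calcium dye. After a 10 s baseline, compound was pin-added and calcium flux read kinetically for 180 s; calcium rises flagged agonists.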
Numbers without * were called inactive; ? = inconclusive; / = not tested or not shown; ! = not confirmed by another sample.

SMILES	D2 antagonist	D2 PAM-1	D2 PAM-2	D2 ag-1	D2 ag-2
Cn1c(N2CCN(c3ccccn3)CC2)nc2c1c(=O)n(Cc1ccccc1Cl)c(=O)n2C	/	-16	/	-2	/
CN1CCN(C2CC(=O)N(c3ccc4c(c3)OCCO4)C2=O)CC1 (stereo unspecified)	-2	15	-12	-1	1
COc1ccc(CCNc2ccc(S(=O)(=O)N3CCN(C)CC3)cc2[N+](=O)[O-])cc1	65*	-5	3	-2	-1
Nc1c(C(O)(C(F)(F)F)C(F)(F)F)cc(C(O)(C(F)(F)F)C(F)(F)F)c2ccccc12	15	91*	-4	?	1
Cc1cc(C)c(OCC(=O)N(Cc2ccccc2)C2CCS(=O)(=O)C2)c(C)c1 (stereo unspecified)	6	-5	44*	3	0
Cc1ccc(NC(=O)c2ccc3c(c2)NC(=O)c2ccccc2S3)c(Cl)c1	/	/	3	/	0
O=C(NCc1ccc2c(c1)OCO2)Nc1cccc2ccccc12	-10	-7	-18	-4	0
CN(C)c1ccc(N/C=C/C(=O)c2ccco2)cc1	-4	55*	0	8	0
COc1ccc(OC)c(NC(=O)c2cccc(N3C(=O)C4C5C=CC(C6CC56)C4C3=O)c2)c1 (stereo unspecified)	2	-9	40*	7	-1
COc1ccc(S(=O)(=O)N(CC(=O)Nc2ccc(C)cc2)c2ccc(C)cc2)cc1OC	/	/	-2	/	1
Cc1cccc(/C(N)=N/OC(=O)c2ccc3c(c2)OCO3)c1	-9	57*	5	?	1
COc1cc(NS(=O)(=O)c2ccc(NC(=O)/C(=C/c3ccccc3Cl)NC(=O)c3ccccc3)cc2)nc(OC)n1	17	-7	11	-4	1
O=C(Cn1nc2n(c1=O)-c1ccccc1SC2)N/N=C/c1cccs1	41*	-20	-21	-3	0
COc1ccc(C2N(C(=O)C(F)(F)F)C(C)CN2S(=O)(=O)c2ccc(C)cc2)cc1 (stereo unspecified)	35*	-6	-9	1	1
CC1CCN(CCCCOc2ccc(F)cc2)CC1	44*	-11	-14	1	1
CC(=O)Nc1ccc(N/C=C2/CCCC2=O)cc1	-3	-6	22	-6	1
COc1cc(C(=O)OC(C)C(=O)N2CCCC2)cc2c1OCCO2 (stereo unspecified)	67*	-4	2	-3	0
CC(=O)c1ccc2c(c1)Nc1ccccc1S2	7	52*	-3	?	0
CCOc1ccc(CCNC(=O)CN2C(=O)NC3(CCCCCC3)C2=O)cc1OCC	-3	-7	14	-2	0
O=C(NCc1nnnn1-c1ccc(F)cc1)c1cc2ccccc2o1	/	-18	/	0	/
O=C(CSc1ccc2ccccc2c1)NCCc1ccc(O)c(O)c1	51*	?	-18	100*	32*
O=C1c2cccc3c(N4CCCCC4)ccc(c23)C(=O)N1c1ccccc1O	8	-8	-5	-3	36*
COc1ccc(C(=O)CC(C#N)c2ccc3c(c2)OCO3)cc1OC (stereo unspecified)	/	-4	/	2	/
O=C(CSc1nnc(-c2ccc(Br)o2)n1Cc1ccccc1)c1ccccc1F	4	-8	71*	-4	0
COc1ccc(N2CCN(C(CNC(=O)c3ccco3)c3ccco3)CC2)cc1 (stereo unspecified)	13	-6	10	-1	0
SMILES	D2 antagonist	D2 PAM-1	D2 PAM-2	D2 ag-1	D2 ag-2
Cc1cc(C)c(OCCCCNCc2ccccc2)c(Cl)c1	49*	-20	-14	-2	-1
CC(OCC(O)CN(C)CCOc1ccccc1)c1ccc(Cl)cc1 (stereo unspecified)	26	17	-23	6	32*
CC(NC(=O)c1ccc(Cl)cc1)c1nnc(SCc2ccc([N+](=O)[O-])cc2)n1C (stereo unspecified)	32*	-4	-11	1	1
CCOC(=O)c1c(C)[nH]c(C(=O)OCc2ccccc2)c1C	-4	-6	-3	-1	1
Clc1ccc(CN2CCC(c3nc4ccc(Cl)cc4[nH]3)CC2)cc1	82*	-37	-30	-1	0
CCOC(=O)CNc1ccc2c(c1)OCO2	40*	-15	/	-5	-1
NC(N)=NCCCC(NC(=O)c1ccccc1)C(=O)Nc1ccc2ccccc2c1 (stereo unspecified)	54*	-32	-16	-3	1
O=C(Cn1ncc2c([nH]c3ccccc32)c1=O)NCCCN1CCN(c2ccc(F)cc2)CC1	/	/	-17	/	5
O=C(CNC1CCN(Cc2ccccc2)CC1)Nc1ccc(S(=O)(=O)N2CCCCC2)cc1	37*	-25	-29	-3	0
COc1ccc(-c2cc(C(F)(F)F)nc(SCC(=O)N(C)Cc3ccccc3)n2)cc1	/	/	-5	/	1
Cc1cc(C)c2oc(C(=O)Nc3c(C)n(C)n(-c4ccccc4)c3=O)cc(=O)c2c1	/	/	-1	/	0
COc1cccc(S(=O)(=O)N(C)C[C@H]2OCc3cnnn3CCCC(=O)N([C@@H](C)CO)C[C@H]2C)c1	/	2	/	-11	/
CCN(CC(=O)Nc1c(F)cccc1F)C(=O)c1ccc(N2CCCC2)c([N+](=O)[O-])c1	31*	-25	8	-9	0
Cc1cc(-c2cc(C(=O)NC3CCCC3)on2)nc(NCC2CC2)n1	33*	-1	10	-2	0
CCOc1ccccc1NC(=O)CN1CCc2ccccc2C1	0	-6	-7	4	3
CC(C)OCCCN1C(=O)c2[nH]nc(-c3ccccc3O)c2C1c1ccccc1F (stereo unspecified)	/	/	12	/	0
Cc1ccc(OCCN2CCN(C(=O)CCC(=O)Nc3nnc(C(C)C)s3)CC2)cc1	-5	-42	8	3	0
Nc1cc(C(=O)OCC(=O)Nc2ccc(N3CCOCC3)cc2)ccc1Cl	48*	-2	-6	-2	-1
COc1ccc(C(C)=O)c(OC(=O)c2ccco2)c1	19	2	39*	-10	1
Cc1ccc(C)c(Cn2nc(-c3cc(C)ccc3C)ccc2=O)c1	35*	-10	-3	-1	1
CN1CCC(=C2c3ccccc3C=Cc3ccccc32)CC1	77*	11	-28	-5	3
Nn1c(SC/C=C/c2ccccc2)nnc1-c1ccncc1	38*	-13	18	-5	0
